Records with an inconclusive call do not appear. The source made the active and inactive calls. Calls follow the shape of the dose curve; as a rule, active = well fitted curve in the direction sought with a large enough effect; inconclusive = small, poorly fitted or top-dose-only effect, or another doubt; inactive = no such curve, though single readings can be large; an effect the other way counts as inactive or inconclusive.
Experiments:
[1] = test system: HACAT; assay: qHTS assay to identify novel small-molecules to repurpose for Merkel cell carcinoma treatment (AID 1296009); conditions: MCC and control cell lines, CellTiter-Glo viability, 72 h; at 44.8 µM (top of the series) unless noted; also: nearly all actives have a fitted effect of over 60% in size
In short: (§1)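 CellTiter-Glo luminescence after 72 hr compound exposure at 37 degree celsius gave cell viability. Libraries NPC and MIPE were run as 8- and 11-point dose responses; RLUs normalized to DMSO (negative) and no-cell (cytotoxicity) controls.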

[2] = test system: NIH3T3; assay: as above; conditions: MCC and control cell lines, CellTiter-Glo viability, 72 h; at 44.8 µM (top of the series) unless noted
In short: as §1

[3] = test system: C33A; assay: Primary qHTS to identify gynecologic anti-cancer compounds using libraries of approved drugs and bioactive compounds (AID 1345084); conditions: Gynecologic cancer cell panel viability, ATPlite luminescence, 48 h; series mostly up to 57.5 µM; also: % is scaled to controls: 0 for no effect and ±100 for the full control effect; nearly all actives have a fitted effect of over 55% in size
In short: (§2)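 ATP-based viability (ATPlite), 1,000 cells/well, 16 h pre-incubation, 48 h compound at 37 C, 5% CO2, 15 min RT before read.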

[4] = test system: CAOV3; assay: as above; conditions: Gynecologic cancer cell panel viability, ATPlite luminescence, 48 h; series mostly up to 57.5 µM
In short: as §2

[5] = test system: CASKI; assay: as above; conditions: Gynecologic cancer cell panel viability, ATPlite luminescence, 48 h; series mostly up to 57.5 µM
In short: as §2

[6] = test system: Es-2; assay: as above; conditions: Gynecologic cancer cell panel viability, ATPlite luminescence, 48 h; series mostly up to 57.5 µM
In short: as §2

[7] = test system: HeLa; assay: as above; conditions: Gynecologic cancer cell panel viability, ATPlite luminescence, 48 h; series mostly up to 57.5 µM
In short: as §2

[8] = test system: Hek293T; assay: as above; conditions: Gynecologic cancer cell panel viability, ATPlite luminescence, 48 h, control line for the selectivity index; series mostly up to 57.5 µM
In short: as §2

[9] = test system: JEG-3; assay: as above; conditions: Gynecologic cancer cell panel viability, ATPlite luminescence, 48 h; series mostly up to 57.5 µM
In short: as §2

CC1(C)CCC2(C(=O)O)CCC3(C)C(=CCC4C5(C)CCC(O)C(C)(CO)C5C(O)CC43C)C2C1 (stereo not drawn)
inactive: outcome [1] inactive [at 17.4 µM] | outcome [2] inactive [at 17.4 µM] | Potency [3] | Potency [4] | outcome [5] | Potency [6] | Potency [7] | Potency [8] | Potency [9]

CC(=O)OC/C(=C/C(=O)O)CC[C@@H]1C(C)=CC(=O)[C@@H]2C(C)(C)CCC[C@@]12C
inactive: outcome [1] | outcome [2] | Potency [3] | Potency [4] | outcome [5] | Potency [6] | Potency [7] | Potency [8] | Potency [9]

CC(C)C1(O)C=C2C(=O)CC3C(C)(C(=O)O)CCCC3(C)C2CC1 (stereo not drawn)
inactive: outcome [1] | outcome [2] | Potency [3] | Potency [4] | outcome [5] | Potency [6] | Potency [7] | Potency [8] | Potency [9]

COc1cc(O)cc(C)c1C(=O)O[C@H]1[C@@H](O)[C@@H](n2ccc(=O)[nH]c2=O)O[C@@H]1CO
inactive: outcome [1] inactive [at 17.4 µM] | outcome [2] inactive [at 17.4 µM] | Potency [3] | Potency [4] | outcome [5] | Potency [6] | Potency [7] | Potency [8] | Potency [9]

C[C@]1(O)CC[C@@H]2C(C(=O)O)=CO[C@@H](O[C@@H]3O[C@H](COC(=O)/C=C/c4ccc(O)c(O)c4)[C@@H](O)[C@H](O)[C@H]3O)[C@@H]21
inactive: outcome [1] inactive [at 17.4 µM] | outcome [2] inactive [at 17.4 µM] | Potency [3] | Potency [4] | outcome [5] | Potency [6] | Potency [7] | Potency [8] | Potency [9]

C=C1Cc2c(Cl)cc3[nH]c4c5c3c2[C@@]2(O)[C@@H]1C[C@@H]2C(C)(C)O[C@H]5C1CC[C@@]2(O)[C@@]35O[C@@H]3[C@H]3OC(C)(C)[C@H]3O[C@H]5CC[C@]2(C)[C@@]41C (stereo partly drawn)
inactive: outcome [1] inactive [at 17.4 µM] | outcome [2] inactive [at 17.4 µM] | Potency [3] | Potency [4] | outcome [5] | Potency [6] | Potency [7] | Potency [8] | Potency [9]

COC(=O)C1=CO[C@@H](O[C@@H]2O[C@H](CO)[C@@H](O)[C@H](O)[C@H]2O)[C@H]2[C@@H]1C=C[C@]21C=C([C@H](C)OC(=O)/C=C/c2ccc(O[C@@H]3O[C@H](CO)[C@@H](O)[C@H](O)[C@H]3O)cc2)C(=O)O1
inactive: outcome [1] inactive [at 17.4 µM] | outcome [2] inactive [at 17.4 µM] | Potency [3] | Potency [4] | outcome [5] | Potency [6] | Potency [7] | Potency [8] | Potency [9]

C/C(=C\CCC(C)CCO)C(=O)OC[C@H]1O[C@@H](O[C@@H]2OC=C(C(=O)O)[C@H]3CC[C@](C)(O)[C@@H]23)C(O)[C@@H](O)C1O (stereo partly drawn)
inactive: outcome [1] inactive [at 17.4 µM] | outcome [2] inactive [at 17.4 µM] | Potency [3] | Potency [4] | outcome [5] | Potency [6] | Potency [7] | Potency [8] | Potency [9]

COc1cccc(OC)c1-c1ccc(C[C@H](NC(=O)c2c(Cl)cccc2Cl)C(=O)O)cc1
inactive: outcome [1] | outcome [2] | Potency [3] | Potency [4] | outcome [5] | Potency [6] | Potency [7] | Potency [8] | Potency [9]

Cn1c2ccc(NC(=O)c3ccccc3)cc2c(=O)n2nc(C(=O)O)cc12
inactive: outcome [1] inactive [at 17.4 µM] | outcome [2] inactive [at 17.4 µM] | Potency [3] | Potency [4] | outcome [5] | Potency [6] | Potency [7] | Potency [8] | Potency [9]

CC1=CC(=O)[C@]2(O[C@@H]3O[C@@H](C)[C@H](O)[C@@H](O)[C@H]3O)C=CO[C@@H](O[C@@H]3O[C@H](CO)[C@@H](O)[C@H](O)[C@H]3O)[C@H]12
inactive: outcome [1] inactive [at 17.4 µM] | outcome [2] inactive [at 17.4 µM] | Potency [3] | Potency [4] | outcome [5] | Potency [6] | Potency [7] | Potency [8] | Potency [9]

COC(=O)C1=COC(O[C@@H]2O[C@H](CO)[C@@H](O)[C@H](O)[C@H]2O)/C(=C\COC(=O)/C=C/c2ccccc2)C1CC(=O)OCCc1ccc(O)cc1 (stereo partly drawn)
inactive: outcome [1] inactive [at 17.4 µM] | outcome [2] inactive [at 17.4 µM] | Potency [3] | Potency [4] | outcome [5] | Potency [6] | Potency [7] | Potency [8] | Potency [9]

Cc1cc(-n2c(=O)[nH]c(=O)n(C)c2=O)ccc1Oc1ccc(SC(F)(F)F)cc1
inactive: outcome [1] | outcome [2] | Potency [3] | Potency [4] | outcome [5] | Potency [6] | Potency [7] | Potency [8] | Potency [9]

COc1cc([C@H]2OC[C@](O)(Cc3ccc(O[C@@H]4O[C@H](CO)[C@@H](O)[C@H](O)[C@H]4O)c(OC)c3)[C@@H]2CO)ccc1O
inactive: outcome [1] inactive [at 17.4 µM] | outcome [2] inactive [at 17.4 µM] | Potency [3] | Potency [4] | outcome [5] | Potency [6] | Potency [7] | Potency [8] | Potency [9]

C=C1C(=O)O[C@@H]2CC(C)=C([C@@H](C)CCCOC(C)=O)[C@@H](O)[C@H]12
inactive: outcome [1] | outcome [2] | Potency [3] | Potency [4] | outcome [5] | Potency [6] | Potency [7] | Potency [8] | Potency [9]

O=C(/C=C/c1ccc(O)cc1)O[C@H]1[C@H](OC2CCCCC2O)O[C@H](CO)[C@@H](O)[C@@H]1O (stereo partly drawn)
inactive: outcome [1] inactive [at 17.4 µM] | outcome [2] inactive [at 17.4 µM] | Potency [3] | Potency [4] | outcome [5] | Potency [6] | Potency [7] | Potency [8] | Potency [9]

CCC(C)/C=C(C)/C=C/C(=O)C1CCC(O)C(C)(O)C1=O (stereo not drawn)
inactive: outcome [1] | outcome [2] | Potency [3] | Potency [4] | outcome [5] | Potency [6] | Potency [7] | Potency [8] | Potency [9]

COC(=O)C1=CO[C@@H](O[C@@H]2O[C@H](CO[C@@H]3O[C@H](CO)[C@@H](O)[C@H](O)[C@H]3O)[C@@H](O)[C@H](O)[C@H]2O)[C@@H]2C(CO)=CC[C@H]12
inactive: outcome [1] inactive [at 17.4 µM] | outcome [2] inactive [at 17.4 µM] | Potency [3] | Potency [4] | outcome [5] | Potency [6] | Potency [7] | Potency [8] | Potency [9]

CC(=O)OCC(Cc1ccccc1)NC(=O)C(Cc1ccccc1)NC(=O)c1ccccc1 (stereo not drawn)
inactive: outcome [1] inactive [at 17.4 µM] | outcome [2] inactive [at 17.4 µM] | Potency [3] | Potency [4] | outcome [5] | Potency [6] | Potency [7] | Potency [8] | Potency [9]

C[C@]12CCC[C@](C)(C(=O)O)C1[C@@H](O)[C@@H](O)C13CC(CCC12)C(CO)(O[C@@H]1O[C@H](CO)[C@@H](O)[C@H](O)[C@H]1O)C3 (stereo partly drawn)
inactive: outcome [1] inactive [at 17.4 µM] | outcome [2] inactive [at 17.4 µM] | Potency [3] | Potency [4] | outcome [5] | Potency [6] | Potency [7] | Potency [8] | Potency [9]

CCCc1[nH]nc2c1C(c1cc(Cl)cc(Cl)c1O)C(C#N)=C(N)O2 (stereo not drawn)
inactive: outcome [1] | outcome [2] | Potency [3] | Potency [4] | outcome [5] | Potency [6] | Potency [7] | Potency [8] | Potency [9]

CC1(C(=O)O)CCCC2(C)C3CCC4CC3(CCC12)CC4C(=O)O (stereo not drawn)
inactive: outcome [1] | outcome [2] | Potency [3] | Potency [4] | outcome [5] | Potency [6] | Potency [7] | Potency [8] | Potency [9]

CC(C)=CCc1cc(O[C@@H]2O[C@H](CO[C@@H]3OC[C@](O)(CO)[C@H]3O)[C@@H](O)[C@H](O)[C@H]2O)ccc1O
inactive: outcome [1] inactive [at 17.4 µM] | outcome [2] inactive [at 17.4 µM] | Potency [3] | Potency [4] | outcome [5] | Potency [6] | Potency [7] | Potency [8] | Potency [9]

C/C=C/C=C/C(O)=C1/C(=O)[C@]2(C)C3/C(=C(O)/C=C/C=C/C)C(=O)C4(C)C1[C@]1(C)O[C@@]4(O)[C@@]3(C)O[C@@]12O
inactive: outcome [1] inactive [at 17.4 µM] | outcome [2] inactive [at 17.4 µM] | Potency [3] | Potency [4] | outcome [5] | Potency [6] | Potency [7] | Potency [8] | Potency [9]

COc1cc2c(c(OC)c1O)C(c1ccc(O)cc1)C1C(=O)OC3C(COC(=O)C1=C2)OC(CO)(OC1OC(COC(=O)/C=C/c2ccc(OC4OC(C)C(O)C(O)C4O)cc2)C(O)C(O)C1O)C3O (stereo not drawn)
inactive: outcome [1] inactive [at 9.27 µM] | outcome [2] inactive [at 9.27 µM] | activity change, negative = cytotoxicity [3] 12% [at 11.6 µM] | activity change, negative = cytotoxicity [4] -2.13% [at 11.6 µM] | activity change, negative = cytotoxicity [5] 3.12% [at 11.6 µM] | activity change, negative = cytotoxicity [6] 0.658% [at 11.6 µM] | activity change, negative = cytotoxicity [7] -0.142% [at 11.6 µM] | activity change, negative = cytotoxicity [8] 7.04% [at 11.6 µM] | activity change, negative = cytotoxicity [9] 8.95% [at 11.6 µM]

CC(C)=CCC[C@@](C)(O)[C@H]1CC[C@]2(C)[C@@H]1[C@H](O)CC1[C@@]3(C)CC[C@H](O[C@@H]4O[C@H](CO)[C@@H](O)[C@H](O)[C@H]4O[C@@H]4O[C@H](CO)[C@@H](O)[C@H](O)[C@H]4O)C(C)(C)[C@@H]3CC[C@]12C (stereo partly drawn)
inactive: outcome [1] inactive [at 17.4 µM] | outcome [2] inactive [at 17.4 µM] | Potency [3] | Potency [4] | outcome [5] | Potency [6] | Potency [7] | Potency [8] | Potency [9]

CCC(C)C(N)C(=O)NCCN1CCOCC1 (stereo not drawn)
inactive: outcome [1] | outcome [2] | Potency [3] | Potency [4] | outcome [5] | Potency [6] | Potency [7] | Potency [8] | Potency [9]

COc1cc(-c2ccc(O)cc2)c(OC)c(O)c1C1=CC(=O)OC1CC(=O)O (stereo not drawn)
inactive: outcome [1] | outcome [2] | Potency [3] | Potency [4] | outcome [5] | Potency [6] | Potency [7] | Potency [8] | Potency [9]

CC1=C(CC/C(C)=C/C(=O)O)[C@@]2(C)CCCC(C)(C)C2CC1=O (stereo partly drawn)
inactive: outcome [1] | outcome [2] | Potency [3] | Potency [4] | outcome [5] | Potency [6] | Potency [7] | Potency [8] | Potency [9]

CC12CC(c3ccoc3)OC(=O)C1CCC1(C)C2CCC(O)C1(C)O (stereo not drawn)
inactive: outcome [1] | outcome [2] | Potency [3] | Potency [4] | outcome [5] | Potency [6] | Potency [7] | Potency [8] | Potency [9]

O=C(O)C[C@H]1CCC(=O)[C@@H]1C/C=C\CCO
inactive: outcome [1] | outcome [2] | Potency [3] | Potency [4] | outcome [5] | Potency [6] | Potency [7] | Potency [8] | Potency [9]

CC1=C[C@@H]2[C@H]3[C@@H]4O[C@@](C)(CC[C@H]4O)[C@H]3CC(=O)[C@]23C(=O)N[C@@H](CC(C)C)[C@@H]3[C@@H]1C
inactive: outcome [1] | outcome [2] | Potency [3] | Potency [4] | outcome [5] | Potency [6] | Potency [7] | Potency [8] | Potency [9]
